Bioassay records as filed in PubChem BioAssay.
The list is not random: actives were taken first. Their share in the collection is about 7.9%.
LASV entry inh = qHTS for Inhibitors of binding or entry into cells for Lassa Virus; Lassa virus pseudotype entry inhibition, cell reporter; Potency, µM (titrated, usually from 37.9 µM), inactives show at the highest dose activity change, negative = inhibition, most hits filed as inhibitors; 300,000 tested, 1.2% active; AID 540256, 2011; calls by dose curve; tested in HEK293 cells; note: potency is the fitted concentration of half-maximal effect; nearly all actives have a fitted effect of over 50% in size
HCV inh = qHTS Assay for Inhibitors of Hepatitis C Virus (HCV); Huh7.5.1 HCVcc-Cre infection, luciferase reporter, 44 h; AID 651820, 2012; 340,000 tested, 3.4% active; Potency, µM (series often up to 41.8 µM), for inactives: top-dose activity change, negative = inhibition, actives largely listed as inhibitors; active = well fitted inhibition curve with a large enough effect; inconclusive = small, poorly fitted or top-dose-only effect, or another doubt; inactive = no such curve, though single readings can be large or run the other way; note: potency is the fitted concentration of half-maximal effect
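Reporter virus HCVcc-Cre (~0.5 moi) infects cells exposed to compound; seeding density 1,000 cells/well with 4 h settling beforehand. Luminescence, 15 sec read, taken 44 h post-infection following a 15 min RT substrate incubation.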
HCMV inh = qHTS Assay for inhibitors of the human cytomegalovirus (HCMV); HFF cells, HCMV-luciferase reporter, 72 h; hits give low values; 410,000 tested, 4.5% active; activity change, negative = inhibition, % at 57.5 µM; in the data active = activity change below about -60%; inconclusive = no clear call, values can overlap the other calls; inactive = above about -39%
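Luciferase read-out from HCMV-luciferase-infected HFFs (MOI 1 PFU/cell) 72 h post infection at 37C; compounds added after 16 h cell attachment; activity normalized between buffer-only basal and Salinomycin (10uM) inhibitor controls.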
Marburg entry inh = qHTS for inhibitors of binding or entry into cells for Marburg Virus; Marburg virus pseudotyped entry inhibition, cell reporter; Potency, µM (top dose mostly 37.8 µM), for inactives: top-dose activity change, negative = inhibition, usual class: inhibitors; 300,000 tested, 1.8% active; calls by dose curve; tested in HEK293 cells; note: potency is the fitted concentration of half-maximal effect
FMDV inh = High Throughput Screening for Foot and Mouth Disease Virus Antivirals | FMDV antiviral cell-based qHTS | Potency, µM (titrated, usually from 57.9 µM), without a hit: at the top dose activity change, negative = inhibition, usual class: inhibitors | 410,000 tested, 1.2% active | AID 1159524, 2015; calls by dose curve; tested in HEK293T cells; note: read-out not given here; potency is the fitted concentration of half-maximal effect; nearly all actives have a fitted effect of over 45% in size
* hit, by the source's call; ? = inconclusive; . = not tested or not shown; [ ] = another dose, or the depositor's remark. % is set by controls: 0 for no effect and ±100 for the full control effect.

SMILES	LASV entry inh	HCV inh	HCMV inh	Marburg entry inh	FMDV inh
C[C@@H]1COC(=O)[C@H](NC(=O)OCC2c3ccccc3-c3ccccc32)C/C=C\C[C@@H](CC(=O)N[C@H](CO)Cc2ccccc2)C(=O)N1	.	?	-23	.	-3%
Cc1cc(=O)n2c(C(=O)Nc3ccc(C(=O)OC(C)C)cc3)c(C(=O)Nc3ccccc3)sc2n1	23µM*	-29%	-67*	?	-9%
COc1ccc(C(=O)n2cc(C(=O)c3cc(C)ccc3O)cn2)cc1OC	11%	?	-2	-7%	?
Oc1cc(-c2nc3ccccc3s2)cc2c1OCCN(Cc1cn[nH]c1-c1ccc(Cl)cc1)C2	.	.	.	.	10%
COc1cc(OC)cc(C(=O)Nc2ccc3nc4c(c(Nc5ccc(OC)c(OC)c5)c3c2)CCCC4)c1	?	.	-105*	2.5µM*	?
Cn1c(CNc2ccc(Cl)cc2)nc2ccccc21	?	20µM*	296	-18%	-3%
COc1ccc([C@@H]2[C@@H](C(=O)N3CCOCC3)CC(=O)N2C(=O)C2CC2)cc1	.	.	11	.	.
COc1ccc(S(=O)(=O)n2ccc(-c3ccc4c(c3)CCC(C)(C)O4)n2)cc1	?	-74%	-85*	?	-20%
Nc1nonc1C(=O)NCCNCc1cc(Br)ccc1OCc1ccc(F)cc1	-26%	?	-21	?	?
COc1ccc(NS(=O)(=O)c2ccc3oc(Nc4ccc5c(c4)OCCO5)nc3c2)cc1	?	4µM*	-85*	-14%	8%
CN(N=O)c1ccc(O)c(O)c1	?	.	.	18µM*	.
COC(=O)C1=C(C)NC2=C(C(=O)CCC2)C1c1cn(Cc2ccc(Cl)cc2Cl)nc1-c1ccccc1 (stereo not drawn)	7%	?	-61*	?	-4%
COc1ccc(C2(CNC(=O)C(=O)Nc3ccccc3C)CCCC2)cc1OC	?	.	-9	-12%[46.1 µM]	?
O=C(C1CCC(Cn2c(=O)c3sccc3n(Cc3ccc(F)cc3)c2=O)CC1)N1CCOCC1 (stereo not drawn)	21%[46.1 µM]	.	-36	.	0%
Cc1ccc(/C=C2\C(=O)NC(=S)N(c3ccc(F)cc3)C2=O)s1	15%	?	88	25%[46.1 µM]	?
COc1ccccc1NC(=S)NC1CCCCCCCCCCC1	.	4.5µM*	-61*	0%	-12%
CCC1CN(C(=O)N2CCC(C(=O)NCCc3ccc(C)cc3)CC2)c2ccccc2O1 (stereo not drawn)	4%[46.1 µM]	.	30	.	?
CCOCc1cnc(C)nc1NCC(=O)c1c(C)[nH]c2ccccc12	-5%	21%	-80*	?	18%
Fc1ccc(-c2cn3cc(Cc4ccccc4)sc3n2)cc1	?	.	-66*	?	13µM*
Cc1cc(C)cc(-n2ccnc(NCc3ccc(F)cc3)c2=O)c1	-12%[46.1 µM]	.	3	.	-17%
CCCC(=O)Nc1ccccc1C(=O)OCc1cc(=O)n2nc(C(C)C)sc2n1	1%[46.1 µM]	.	90	.	5%
Cc1ccc(C)c(CN2C(=O)c3ccccc3S(=O)(=O)c3ccc(C(=O)Nc4cc(F)ccc4F)cc32)c1	-26%[46.1 µM]	.	14	?	32%
COc1ccccc1NS(=O)(=O)c1cccc(NC(=O)Cc2cccs2)c1	16µM*	?	-12	-21%	0%
CN(c1ccccc1)S(=O)(=O)c1cccc(NC(=O)CN2C(=O)NC3(CCCCC3)C2=O)c1	.	3.2µM*	4	.	-17%
Cc1ccccc1N1CCN(CCCN2C(=O)CC(=C(c3ccccc3)c3ccccc3)C2=O)CC1	1%	?	19	-13%	-18%
SMILES	LASV entry inh	HCV inh	HCMV inh	Marburg entry inh	FMDV inh
O=C(Cc1coc2ccc3ccccc3c12)NCc1ccccc1	-19%	10µM*	-7	?	12%
Cc1nn(-c2ccccc2)c2nc(N)c(C#N)c(-c3ccc(O)c(O)c3)c12	?	11µM*	-62*	?	-21%
Cc1ccc(NC(=O)CCc2nc(-c3ccccc3F)no2)c(C)c1	?	.	-12	18%[46.1 µM]	0%
Cc1cccc(-n2c(=O)c3c4c(sc3n3c(C)nnc23)CCCC4)c1	-5%[46.1 µM]	.	3	.	0%
CC(C)Nc1nc(NC(C)C)nc(N(C)N)n1	?	5.6µM*	14	-26%	-8%
COc1ccc(NC(=S)NCCc2ccc(F)cc2)c(OC)c1	5%	-14%	1	27%[46.1 µM]	7%
